From PubChem BioAssay AID1159580 (chemical genetic matrix, 2015)
Out of some 5,500 compounds screened, about 2,000 (36%) were called active. About 18% were inconclusive and are not listed. Cut-off read from the data, not from the text of the source: active = normalized growth mostly below about 0.91 (no sharp cut-off); inconclusive = no clear call, values can overlap the other calls; inactive = mostly above about 0.92. The list shows a part of the results.

Experiment: chemical genetic growth profiling, strain panel (AID 1159580);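 note: tested at 20 µM; growth read once vehicle control cultures reached saturation at 30 °C; 1 = growth at the plate median or of vehicle wells; lower values mean less growth of the strain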
Conditions: growth OD

Measured: normalized growth

NC(=O)c1ncn([C@@H]2O[C@H](CO)[C@@H](O)[C@H]2O)n1
inactive: S. cerevisiae deletion strains, locus YJR075W, strain HOC1, active compounds read low 0.989 | S. cerevisiae deletion strains, locus YKL009W, strain mrt4, active compounds read low 0.992 | S. cerevisiae deletion strains, locus YKL068W, active compounds read low 0.981 | S. cerevisiae deletion strains, locus YKL085W, strain MDH1 (second series), active compounds read low 1 | S. cerevisiae deletion strains, locus YKL085W, strain MDH1, active compounds read low 1 | S. cerevisiae deletion strains, locus YKL160W, strain elf1, active compounds read low 0.984 | S. cerevisiae deletion strains, locus YKL190W, strain CNB1, active compounds read low 0.988 | S. cerevisiae deletion strains, locus YKR001C, strain vps1, active compounds read low 0.984 | S. cerevisiae deletion strains, locus YKR026C, strain gcn3, active compounds read low 0.984 | S. cerevisiae deletion strains, locus YKR091W, strain srl3, active compounds read low 0.982 | S. cerevisiae deletion strains, locus YLL001W, strain dnm1, active compounds read low 0.984 | S. cerevisiae deletion strains, locus YLL026W, active compounds read low 0.984 | S. cerevisiae deletion strains, locus YLL041C, strain sdh2, active compounds read low 0.983 | S. cerevisiae deletion strains, locus YLR027C, strain aat2, active compounds read low 0.983 | S. cerevisiae deletion strains, locus YLR039C, strain RIC1, active compounds read low 1.01 | S. cerevisiae deletion strains, locus YLR058C, strain SHM2, active compounds read low 0.999 | S. cerevisiae deletion strains, locus YLR102C, strain apc9, active compounds read low 0.998 | S. cerevisiae deletion strains, locus YLR113W, strain HOG1, active compounds read low 0.977 | S. cerevisiae deletion strains, locus YLR221C, strain rsa3, active compounds read low 0.982 | S. cerevisiae deletion strains, locus YLR258W, strain gsy2, active compounds read low 0.98 | S. cerevisiae deletion strains, locus YLR262C, strain YPT6 (second series), active compounds read low 0.987 | S. cerevisiae deletion strains, locus YLR262C, strain YPT6, active compounds read low 0.977 | S. cerevisiae deletion strains, locus YLR268W, strain sec22, active compounds read low 0.987 | S. cerevisiae deletion strains, locus YLR320W, strain mms22, active compounds read low 0.993 | S. cerevisiae deletion strains, locus YLR330W, strain CHS5, active compounds read low 0.989 | S. cerevisiae deletion strains, locus YLR342W, strain FKS1 (second series), active compounds read low 0.991 | S. cerevisiae deletion strains, locus YLR342W, strain FKS1, active compounds read low 0.985 | S. cerevisiae deletion strains, locus YLR357W, strain rsc2, active compounds read low 0.995 | S. cerevisiae deletion strains, locus YLR370C, strain arc18, active compounds read low 0.984 | S. cerevisiae deletion strains, locus YLR371W, strain rom2, active compounds read low 0.985 | S. cerevisiae deletion strains, locus YLR384C, strain iki3, active compounds read low 0.979 | S. cerevisiae deletion strains, locus YLR418C, strain cdc73, active compounds read low 1.03 | S. cerevisiae deletion strains, locus YML016C, strain PPZ1, active compounds read low 1 | S. cerevisiae deletion strains, locus YML032C, strain rad52, active compounds read low 0.988 | S. cerevisiae deletion strains, locus YML120C, strain ndi1, active compounds read low 0.99 | S. cerevisiae deletion strains, locus YML124C, strain tub3, active compounds read low 0.985 | S. cerevisiae deletion strains, locus YMR058W, strain fet3, active compounds read low 0.998 | S. cerevisiae deletion strains, locus YMR078C, strain ctf18, active compounds read low 0.979 | S. cerevisiae deletion strains, locus YMR125W, strain sto1, active compounds read low 0.991 | S. cerevisiae deletion strains, locus YMR129W, active compounds read low 0.997 | S. cerevisiae deletion strains, locus YMR205C, strain PFK2, active compounds read low 0.996 | S. cerevisiae deletion strains, locus YMR223W, strain ubp8, active compounds read low 0.989 | S. cerevisiae deletion strains, locus YMR231W, strain pep5, active compounds read low 0.974 | S. cerevisiae deletion strains, locus YMR263W, strain SAP30, active compounds read low 0.986 | S. cerevisiae deletion strains, locus YMR307W, strain GAS1, active compounds read low 1 | S. cerevisiae deletion strains, locus YNL067W, strain RPL9B, active compounds read low 1 | S. cerevisiae deletion strains, locus YNL071W, strain lat1, active compounds read low 0.988 | S. cerevisiae deletion strains, locus YNL128W, strain TEP1, active compounds read low 1 | S. cerevisiae deletion strains, locus YNL153C, strain GIM3, active compounds read low 1 | S. cerevisiae deletion strains, locus YNL183C, strain NPR1, active compounds read low 0.933 | S. cerevisiae deletion strains, locus YNL209W, strain ssb2, active compounds read low 1 | S. cerevisiae deletion strains, locus YNL233W, strain BNI4, active compounds read low 1.01 | S. cerevisiae deletion strains, locus YNL248C, strain rpa49, active compounds read low 0.986 | S. cerevisiae deletion strains, locus YNL250W, strain rad50, active compounds read low 0.989 | S. cerevisiae deletion strains, locus YNL271C, strain bni1, active compounds read low 0.994 | S. cerevisiae deletion strains, locus YNL298W, strain CLA4, active compounds read low 0.97 | S. cerevisiae deletion strains, locus YNL307C, strain MCK1, active compounds read low 1 | S. cerevisiae deletion strains, locus YNL322C, strain KRE1 (second series), active compounds read low 0.979 | S. cerevisiae deletion strains, locus YNL322C, strain KRE1, active compounds read low 1 | S. cerevisiae deletion strains, locus YNR049C, strain mso1, active compounds read low 0.986 | S. cerevisiae deletion strains, locus YNR052C, strain pop2, active compounds read low 0.977 | S. cerevisiae deletion strains, locus YOL006C, strain TOP1, active compounds read low 1.05 | S. cerevisiae deletion strains, locus YOL012C, strain htz1 1.07 | S. cerevisiae deletion strains, locus YOL147C, strain pex11, active compounds read low 0.981 | S. cerevisiae deletion strains, locus YOR001W, strain rrp6, active compounds read low 0.982 | S. cerevisiae deletion strains, locus YOR061W, strain CKA2, active compounds read low 0.998 | S. cerevisiae deletion strains, locus YOR069W, strain VPS5, active compounds read low 1 | S. cerevisiae deletion strains, locus YOR070C, strain gyp1, active compounds read low 0.98 | S. cerevisiae deletion strains, locus YOR080W, strain dia2, active compounds read low 0.979 | S. cerevisiae deletion strains, locus YOR083W, strain WHI5, active compounds read low 0.986 | S. cerevisiae deletion strains, locus YOR106W, strain vam3, active compounds read low 0.989 | S. cerevisiae deletion strains, locus YOR136W, strain idh2, active compounds read low 0.984 | S. cerevisiae deletion strains, locus YOR144C, strain elg1, active compounds read low 0.985 | S. cerevisiae deletion strains, locus YOR184W, strain ser1, active compounds read low 0.992 | S. cerevisiae deletion strains, locus YOR231W, strain MKK1, active compounds read low 0.975 | S. cerevisiae deletion strains, locus YOR265W, strain rbl2, active compounds read low 0.972 | S. cerevisiae deletion strains, locus YOR270C, strain vph1, active compounds read low 1.02 | S. cerevisiae deletion strains, locus YOR290C, strain snf2, active compounds read low 0.976 | S. cerevisiae deletion strains, locus YOR316C, strain cot1, active compounds read low 0.99 | S. cerevisiae deletion strains, locus YPL051W, strain arl3, active compounds read low 0.98 | S. cerevisiae deletion strains, locus YPL055C, strain LGE1, active compounds read low 0.951 | S. cerevisiae deletion strains, locus YPL078C, strain atp4, active compounds read low 0.992 | S. cerevisiae deletion strains, locus YPL106C, strain sse1, active compounds read low 0.939 | S. cerevisiae deletion strains, locus YPL240C, strain hsp82, active compounds read low 0.992 | S. cerevisiae deletion strains, locus YPL241C, strain CIN2, active compounds read low 0.985 | S. cerevisiae deletion strains, locus YPL256C, strain CLN2, active compounds read low 0.981 | S. cerevisiae deletion strains, locus YPR119W, strain clb2, active compounds read low 0.985 | S. cerevisiae deletion strains, locus YPR141C, strain kar3, active compounds read low 0.989 | S. cerevisiae deletion strains, locus YPR163C, strain tif3, active compounds read low 0.978 | S. cerevisiae deletion strains, locus YPR167C, strain met16, active compounds read low 0.995 | S. cerevisiae deletion strains, strain wtn01, active compounds read low 0.983 | S. cerevisiae strains, strain wild type, active compounds read low 0.996
